From the supplement of paper PMC3334620
The full ranking holds about 33,000 sequences; the median of “E-score (-0.5 to 0.5)” is about -0.011, and the highest 2% start at about 0.28. Shown is part of a subset that was picked to be rich in the highest values.

molecular target: T1, Gcr1 (UniProt P07261); assay: PBM E-score (8-mer binding enrichment) (E-score (-0.5 to 0.5)); higher = stronger / more preferred TF binding; conditions: protein concentration: 100 nM; construct: GST-full length
T1 sequence: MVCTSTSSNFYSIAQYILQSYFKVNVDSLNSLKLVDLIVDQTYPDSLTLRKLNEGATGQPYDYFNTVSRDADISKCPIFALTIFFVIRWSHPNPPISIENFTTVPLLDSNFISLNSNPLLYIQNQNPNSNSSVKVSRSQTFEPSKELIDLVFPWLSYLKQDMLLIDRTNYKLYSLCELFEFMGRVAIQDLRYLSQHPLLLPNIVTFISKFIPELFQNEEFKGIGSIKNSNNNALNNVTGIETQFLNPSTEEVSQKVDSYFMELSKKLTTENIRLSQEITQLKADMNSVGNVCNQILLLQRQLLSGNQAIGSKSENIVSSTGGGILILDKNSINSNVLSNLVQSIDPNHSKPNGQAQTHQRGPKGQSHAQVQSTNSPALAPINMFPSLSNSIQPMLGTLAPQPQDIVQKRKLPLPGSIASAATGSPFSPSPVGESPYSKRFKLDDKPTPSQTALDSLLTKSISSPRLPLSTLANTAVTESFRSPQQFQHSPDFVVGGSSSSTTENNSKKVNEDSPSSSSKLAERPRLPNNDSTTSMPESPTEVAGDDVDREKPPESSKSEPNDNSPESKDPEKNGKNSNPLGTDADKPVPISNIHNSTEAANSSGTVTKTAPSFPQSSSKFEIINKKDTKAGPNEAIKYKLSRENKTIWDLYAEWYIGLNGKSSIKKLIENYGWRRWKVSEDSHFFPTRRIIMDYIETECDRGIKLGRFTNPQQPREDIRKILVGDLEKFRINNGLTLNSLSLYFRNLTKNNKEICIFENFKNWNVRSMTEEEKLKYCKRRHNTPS
Description: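 Universal 'all 10-mer' protein binding microarrays (Agilent AMADID 015681) probed with GST-tagged S. cerevisiae TFs (full-length or DBD) made by in vitro transcription/translation (PURExpress), about 100-200 nM. Bound TF was detected with fluorescent anti-GST. Each ungapped 8-mer (which stands for itself and its reverse complement) is scored by the PBM enrichment score (E-score), a modified Wilcoxon-Mann-Whitney statistic from -0.5 to +0.5, computed with the Universal PBM Analysis Suite. Scale: above 0.35 generally sequence-specific binding.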

Row | Sequence | PBM E-score
1 | CAGGATCC | 0.345
2 | CGATGCCG | 0.145
3 | ATCCAAAA | 0.282
4 | GTAGCTAA | -0.0197
5 | GGAGTAAC | -0.116
6 | ATGAAGCC | 0.145
7 | AAAGACTC | -0.195
8 | ATGGCGGC | 0.0606
9 | ACTACCCA | -0.135
10 | AGGTTGCC | 0.28
11 | GAATTCCC | 0.116
12 | AGCAAAGG | -0.135
13 | AGTAGAAG | 0.327
14 | GGTGGTCA | -0.132
15 | AGAAGCCC | 0.386
16 | ACTCTAGG | -0.0525
17 | AACGCTGA | -0.0701
18 | AGCTTCAG | -0.19
19 | CAACGCAC | -0.152
20 | ATAGTAGG | 0.051
21 | AAAGGGTG | -0.0719
22 | GTAGTGGA | 0.285
23 | TACCCCGA | -0.036
24 | TAGTGGAA | 0.42
25 | AATGCCCG | -0.207

Row | Sequence | PBM E-score
26 | CTGGCATA | 0.0454
27 | CGTAGAAG | 0.275
28 | AGCTGCCT | 0.32
29 | CCGTATAA | 0.195
30 | AAAAGCTA | -0.0743
31 | AGGTATCG | 0.019
32 | ACAGGTAA | 0.0538
33 | TATTTGGA | 0.313
34 | CGGCTGGA | 0.0497
35 | CATTCCCC | -0.0585
36 | GCGATCCC | 0.0838
37 | CGTCCAAA | 0.33
38 | TAACCTGA | -0.2
39 | CGGTGCCC | 0.231
40 | GACTAACC | -0.136
41 | ATTAGCTG | 0.107
42 | GCGGCGCC | 0.324
43 | ATAGACGC | 0.377
44 | CATGGAAG | -0.0984
45 | AGATTCAG | 0.117
46 | CGTGGAAC | -0.113
47 | AACCACTA | 0.241
48 | GCTTGGAA | -0.114
49 | GCTGTAGA | -0.0143
50 | AGCTTCCC | 0.378

Row | Sequence | PBM E-score
51 | ACGCAGCA | -0.0163
52 | TGCACCAA | -0.133
53 | GAACAACC | -0.0951
54 | AGTCGGAC | -0.093
55 | CATTTGGA | 0.172
56 | AACAATCC | -0.0423
57 | CCGGTACG | -0.0393
58 | GTCCACAA | 0.224
59 | CAGCTGCA | -0.0536
60 | AGCGTCTG | 0.175
61 | ACCAACGG | -0.0789
62 | CACGGAAC | 0.0756
63 | CCCTCAGC | -0.0815
64 | TTCCACAA | 0.347
65 | CTAGACGC | 0.0428
66 | CTAGCTGC | 0.161
67 | AGTGGATA | 0.0533
68 | AAGACGCG | 0.278
69 | ACATCGAC | -0.154
70 | GCTTTGGA | 0.0838
71 | GCAGCAGC | 0.307
72 | CGTGGAAA | 0.0989
73 | CGATTCCG | -0.0838
74 | AGTTTCAT | 0.116
75 | ACTAAATC | 0.0396

Row | Sequence | PBM E-score
76 | AGGGCTCC | 0.143
77 | TATACGCA | 0.285
78 | CACCGGTC | -0.271
79 | ATTTTTCA | 0.1
80 | CCCGCTTA | 0.161
81 | CAGATAGA | 0.0277
82 | GTCCACGA | -0.0295
83 | AGGCTTGG | 0.0323
84 | CCCCCGGC | -0.0149
85 | AACGTCCC | -0.159
86 | ACGGCTTC | 0.238
87 | GAGGATAC | -0.00197
88 | ACGCTTCA | -0.0408
89 | CCACTAAA | 0.314
90 | ATCGTCCA | 0.0357
91 | CCTCCTGC | -0.0964
92 | GAGGCTGC | 0.253
93 | CGGTCGAG | 0.0179
94 | CAACTTCA | -0.0643
95 | GAGCCGTA | 0.0183
96 | CAAGAAGC | 0.24
97 | CGCTAGGC | -0.216
98 | ACAGCGGT | -0.219
99 | CGGATCCA | 0.235
100 | AGTTTAAT | 0.0173

Row | Sequence | PBM E-score
101 | GAGGAAGA | 0.171
102 | GAAGAGCA | -0.0362
103 | AGTTGCAA | -0.105
104 | CTAATTTA | 0.291
105 | CGCATCTC | 0.0271
106 | CGCGTCCA | 0.245
107 | ACATCCAC | 0.133
108 | CAGCTGGG | -0.0114
109 | CCCGTTAG | 0.0113
110 | AAAGTAAT | 0.154
111 | AGCCCCTA | -0.0303
112 | CACATCCA | 0.0944
113 | GAAGCCTC | 0.283
114 | TATTCCAA | 0.224
115 | GTCGGTTA | -0.058
116 | CAGGCCAG | -0.207
117 | CTGGTGCC | 0.352
118 | ACGACGGG | 0.00739
119 | AGATTTCG | 0.113
120 | CAGTGAGG | -0.176
121 | GCGCTTCC | 0.348
122 | CAGTTCGG | 0.0773
123 | ATTTGGGG | 0.23
124 | CCCAGCTA | -0.0278
125 | AGACGCCT | 0.327

Row | Sequence | PBM E-score
126 | ATCCTTAC | 0.0414
127 | ATTCAGGG | 0.123
128 | TCATTGGA | -0.0473
129 | CTGTCTTA | 0.0396
130 | CGGAGCAG | 0.0182
131 | ATCCACTC | 0.318
132 | ATATTCCG | 0.131
133 | ATACGCAG | 0.281
134 | AAGCAGCC | 0.308
135 | AAAAGAGC | -0.0507
136 | ACAAGCCA | -0.275
137 | CTTTGGAA | 0.282
138 | CAGAACCC | 0.208
139 | CTGGCAGA | 0.0263
140 | AGGTGCCG | 0.22
141 | ATTACAGA | 0.053
142 | GGCGGGGA | 0.304
143 | AGTAGCAC | 0.287
144 | AGGCACCC | 0.284
145 | ATAAGACG | 0.192
146 | AAGAACCT | 0.2
147 | ACCGCCAT | -0.181
148 | CAAAACGC | 0.025
149 | AACGTCTA | 0.00101
150 | CGGATTCC | 0.463

Row | Sequence | PBM E-score
151 | ACCCAAAT | 0.233
152 | CTAGCACA | -0.181
153 | GGAAGTTA | 0.339
154 | AATTCCAA | 0.308
155 | AAAACGCT | -0.0686
156 | CCGGATTA | -0.0163
157 | CGAAGCTA | 0.198
158 | CTATTTAA | 0.309
159 | GACTGGCA | -0.0492
160 | CTTAGATA | 0.0548
161 | CGCCAAAG | 0.0195
162 | AGCTCTAA | -0.108
163 | AGTGGACG | 0.315
164 | CGGGCACG | 0.107
165 | GACACCCC | -0.0371
166 | CACCAAAG | 0.047
167 | CCTTCCCC | -0.122
168 | ACTCTTCC | -0.211
169 | AGGCACCG | 0.04
170 | GATGCGCA | 0.134
171 | ATAAGCTA | -0.078
172 | GCAGGCGA | -0.0907
